This is an account of results in PubChem BioAssay AID2013 (Sanford-Burnham Center for Chemical Genomics, 2009).

In all, about 290,000 compounds went through this assay and about 370 (0.13%) were called active. The sample holds actives, similar compounds and a random draw of the others, so the mix is not that of the screen.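 Rule for the calls: active = spots per cell inhibited over 60%, with over 100 cells counted and total cytoplasm intensity under 500,000; inconclusive = wells with under 100 cells, flagged as likely toxic; inactive = the rest.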 Entries with a potency or affinity are not part of this list.

This assay deals with G-protein coupled receptor 55 (Homo sapiens) (UniProt Q9Y2T6). Kind of assay: inhibition of LPI-stimulated GPR55 beta-arrestin translocation – imaging, U2OS, beta-arrestin-GFP, LPI agonist, primary screen (AID 2013).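 Note: U2OS cells stably carrying GPR55 and arrestin-GFP stimulated by 5 µM LPI near EC80; imaged beta-arrestin-GFP aggregate spots per cell after agonist stimulation; plate controls were LPI-stimulated DMSO wells for no effect and DMSO wells without LPI for full effect.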 The following applies: LPI antagonism, at 10 µM, stronger effect = higher value.
Sequence of G-protein coupled receptor 55 (Homo sapiens) (Q9Y2T6 whole entry, looked up): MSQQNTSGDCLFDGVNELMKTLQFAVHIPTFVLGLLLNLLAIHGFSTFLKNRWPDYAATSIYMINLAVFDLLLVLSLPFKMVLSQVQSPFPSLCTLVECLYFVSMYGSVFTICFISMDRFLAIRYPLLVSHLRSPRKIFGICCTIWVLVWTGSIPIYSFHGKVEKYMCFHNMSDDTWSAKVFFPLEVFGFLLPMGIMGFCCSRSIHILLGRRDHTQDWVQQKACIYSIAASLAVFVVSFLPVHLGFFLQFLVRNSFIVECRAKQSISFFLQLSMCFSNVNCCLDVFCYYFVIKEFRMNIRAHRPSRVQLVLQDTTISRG
The inhibition is the change of the read-out against control, counted positive when it falls. With `O=C(CSc1n[nH]c(-c2cc(Cl)ccc2Cl)n1)NCCN1C(=O)CSC1=O`, the inhibition was 2.2% (inactive). With `CC(=O)Oc1ccc2c(c1)Oc1cc(OC(C)=O)ccc1C21OC(=O)c2ccccc21`, the inhibition is 9.9% (inactive). Then `COc1ccc(S(=O)(=O)N2CCCCCC2)cc1N(C)S(=O)(=O)c1ccc(Cl)cc1`, with 18.7% (inactive). Then `CN1C(=O)/C(=C\c2ccccc2OCc2ccccc2)SC1=S`, with -1.8% (inactive). With `COc1ccc(OC)c(-c2csc(NC(=O)c3ccc(OCC4CCCO4)cc3)n2)c1` (centres undefined), the inhibition is -3% (inactive). Then `O=C(Cn1cnc2ccccc2c1=O)Nc1cccc(-c2nnc3n2CCCCC3)c1`, with -5.4% (inactive).

Take `O=S(=O)(NCC1CCN(c2ccc(S(=O)(=O)N3CCOCC3)cc2)CC1)c1ccccc1`: the inhibition was 0.7% (inactive). As to `O=C1NC(=O)N(Cc2ccccc2F)C1=O`, the inhibition is -13.9% (inactive). Turning to `Cc1c(O)nc2sc3ccccc3n2c1=O`, the inhibition was -0.7% (inactive). Consider `Cc1cc(C)n(CC(=O)O)c(=O)c1[N+](=O)[O-]`, for which the inhibition is 1.7% (inactive). As for `O=C(O)CSCC(=O)Nc1ccc(S(=O)(=O)N2CCCCC2)cc1`, the figure is 8.7% (inactive); as for `Oc1ccccc1/C=N/n1cnnc1`, -8.4% (inactive); as for `c1ccc(-c2nc(N3CCN(c4ccccc4)CC3)nc(-n3ccnc3)n2)cc1`, 24.6% (inactive). As for `S=c1[nH]nc(-c2ccccc2)c2ccccc12`, the figure is -20.4% (inactive). Then `OCCNc1ncnc2c1c(-c1ccccc1)c(-c1ccccc1)n2Cc1ccco1`, with -0.4% (inactive). Turning to `Cc1ccccc1CN(C)CC(=O)Nc1ccccc1Oc1ccccc1`, the inhibition is 52.5% (inactive). Then `CC(C)C[C@H](NC(=O)c1[nH]cnc1C(=O)Nc1ccc(CNC(=O)OC(C)(C)C)cc1)C(=O)OCc1ccccc1`, with 7% (inactive). For the molecule `Cc1ccc(NC(=S)N(CCCN2CCOCC2)Cc2ccccn2)cc1`, the inhibition was 9.5% (inactive). Regarding `C=CCNC(=O)c1ccc([N+](=O)[O-])c(Cl)c1`, the inhibition is -0.3% (inactive). Then `O=C(Nc1nc(-c2ccc(F)c(F)c2)cs1)c1ccc(OCC2CCCO2)cc1` (centres undefined), with -5.3% (inactive); and `CCN(CC(O)CON=C1c2ccccc2-c2ccccc21)S(=O)(=O)c1ccc(Cl)cc1` (centres undefined), with 80.9% (active). As for `CCOC(=O)c1nc(Nc2ccccc2)c2ccccc2n1`, the figure is -3.5% (inactive). As for `Cc1cccc(Nc2nc(NCc3ccco3)c3ccccc3n2)c1`, the figure is -2.1% (inactive).

As for `Cc1ccccc1C(=O)NC(=S)NCc1ccccc1`, the inhibition was 2.5% (inactive). As for `N=c1c2c(ncn1Cc1ccco1)Oc1ccc3ccccc3c1C2c1ccccc1` (centres undefined), the figure is 17.8% (inactive).

For `CCCN1C=CC(=CC=C(C#N)C#N)C=C1`, the inhibition is 52.4% (inactive). As for `CC(/C=C/c1ccccc1)=N/NC(=O)C(O)c1ccccc1` (centres undefined), the figure is 0.5% (inactive); as for `COc1cc(NC(=O)c2cc(C)no2)cc(OC)c1OC`, 3.4% (inactive); as for `Cc1ccc(SCC(=O)Nc2cccc(-c3nnc(-c4ccco4)o3)c2)cc1`, 23.1% (inactive). As to `COc1ccccc1NC(=O)COc1ccc2c(c1)OCO2`, the inhibition was 19% (inactive). Turning to `COc1ccc(N2CCN(C(=O)NCc3ccc(C)cc3)CC2)cc1`, the inhibition was 1% (inactive). As for `COc1ccc2cc(C(=O)N/N=C/c3sc4ccccc4c3O)ccc2c1`, the figure is 4.9% (inactive); as for `O=C1Nc2ccccc2N(O)N1c1ccc(S(=O)(=O)N2CCCCCC2)cc1`, 7.8% (inactive); as for `CCc1ccc2c(c1)cc(CN(C(=S)Nc1ccccc1C)C1CC1)c1nnnn12`, -0.7% (inactive). With `CC1=CC(=C(C#N)C#N)C=C(C)N1CCN1CCN(C(=O)Nc2cccc(Cl)c2)CC1`, the inhibition is 3.5% (inactive). In the case of `COc1ccc(C2c3ccc(O)cc3Oc3ncn4nc(-c5ccccn5)nc4c32)cc1OC` (centres undefined), the inhibition was 14.6% (inactive). As for `CN1C2CCC1/C(=C\c1ccccc1Cl)C(=O)/C2=C\c1ccccc1Cl`, the figure is -4.7% (inactive).

Turning to `CC(=O)c1ccc(N2CCN(C3CCC(C(C)(C)C)CC3)CC2)cc1` (centres undefined), the inhibition is 9% (inactive). Then `C/C(CC(=O)N1CCN(C=O)CC1)=N\NC(=O)c1cc2ccccc2cc1O`, with 5.8% (inactive).

Regarding `CC(=O)/C(=C\N(C)C)Sc1ccc(Cl)cc1`, the inhibition was 0.6% (inactive).

With `COc1ccccc1OCC(=O)N1CCN(C(=O)COc2ccccc2OC)CC1`, the inhibition was 2.2% (inactive). As for `Fc1ccc(-c2n[nH]c(=S)c3ccccc23)cc1`, the figure is 98% (active).

As for `Cc1ccc(/C=C/C(=O)O)cc1S(=O)(=O)N1CCCc2ccccc21`, the inhibition was 9.5% (inactive). As for `CCCCCn1c(CNC(C)=O)nc2ccccc21`, the figure is 2.6% (inactive); as for `COC(=O)c1cc(NC(=O)Cc2ccc(OC)c(OC)c2)cc(C(=O)OC)c1`, 11% (inactive); as for `CSc1ncc(Cl)c(C(=O)Nc2ccc(S(=O)(=O)N3CCOCC3)cc2)n1`, 29.9% (inactive). Consider `CCCn1cc(CN2CCC(n3nccc3NC(=O)c3ccc4c(c3)OCO4)CC2)c(C)n1`, for which the inhibition is 6% (inactive). Then `CC1=Nc2cc(C(=O)NCCCOC(C)C)ccc2Sc2ccc(C)cc21`, with 19.1% (inactive); and `CCOC(=O)CC1C(=O)NCCN1c1nc2ccc(C)cn2c(=O)c1/C=C1\SC(=S)N(C(C)CC)C1=O` (centres undefined), with 70.2% (active); and `O=C(CN1CCN(C(=O)c2ccco2)CC1)Nc1ccc(F)cc1F`, with 10.4% (inactive).

On to `Clc1ccc(C(c2ccccc2)N2CCNCC2)cc1` (centres undefined), for which the inhibition is 20% (inactive).

Turning to `CCCCCn1c(N)c(-c2nc3ccccc3o2)c2c([N+](=O)[O-])nn(CC)c(=O)c21`, the inhibition was 13.1% (inactive).

Turning to `CC(C)CCNCC(O)CON=C1c2ccccc2-c2ccccc21` (centres undefined), the inhibition was 35% (inactive). With `Cn1c(=O)c2ccccc2n2c(CCl)nnc12`, the inhibition is 5.8% (inactive). Then `O=C(O)CNS(=O)(=O)c1ccc(-c2ccccc2)cc1`, with 75.2% (active); and `COc1ccc(N2CCN(S(=O)(=O)c3ccc(Cl)s3)CC2)cc1`, with -2% (inactive); and `COc1ccc(OC)c(-n2c(=O)c3ccccc3c3ccccc3c2=O)c1`, with 9.4% (inactive).

`CCOc1ccc(CCNC(=O)c2ccc(CS(=O)Cc3ccc(Cl)cc3)o2)cc1OCC` (centres undefined): the inhibition is 13.4% (inactive). On to `COC(=O)c1cc2c(=O)n3cccc(C)c3nc2n(Cc2cccnc2)c1=N`, for which the inhibition was -5.2% (inactive). Consider `CC(=O)Nc1ccc(C2(c3ccc(NC(C)=O)cc3)C(=O)Nc3ccccc32)cc1`, for which the inhibition was 10.2% (inactive). As to `COc1ccc(NC(=O)CCCn2c(=O)[nH]c3ccccc3c2=O)cc1`, the inhibition is 27.9% (inactive). Consider `O=C(N/N=C/c1cccc([N+](=O)[O-])c1)c1cc(-c2ccc3c4c(cccc24)CC3)n[nH]1`, for which the inhibition was -4.6% (inactive). As to `COc1ccc2c(c1)C(NC(C)=O)C(=O)N2CCc1ccccc1` (centres undefined), the inhibition is 6.6% (inactive).

As to `Cc1cc(C2(c3ccc(O)c(C)c3)C(=O)Nc3ccccc32)ccc1O`, the inhibition is 5% (inactive). Then `CN1CCN(C(=O)c2cnn(-c3ccccc3)c2NC(=O)c2ccccc2Br)CC1`, with 2.7% (inactive); and `FC(F)(F)COc1ccc(-n2ccnc2)nn1`, with -3.5% (inactive).

On to `Cn1c(=O)n(CCc2ccccc2)c(=O)c2c1nc1n2CCCN1c1ccccc1`, for which the inhibition was 8.1% (inactive). Then `COc1cc(S(=O)(=O)Nc2ccccc2)ccc1N=Cc1c(C)[nH]n(-c2ccc(C)cc2)c1=O`, with 7.7% (inactive); and `Cc1cccn2c(=O)c3cc(C(=O)NCc4ccco4)c(=N)n(C4CCCCC4)c3nc12`, with 50% (inactive); and `CCOC(=O)c1c(N)sc(C(O)(C(F)(F)F)C(F)(F)F)c1-c1ccc(Cl)cc1`, with 5.7% (inactive). As for `CN1/C(=C\C(=O)CSc2nncn2C)C(C)(C)c2ccccc21`, the figure is -7.6% (inactive); as for `COCCNC(=O)C(OC(=O)CC1Sc2ccccc2NC1=O)c1ccncc1` (centres undefined), 1.2% (inactive); as for `Cc1nnc(-c2cccc(Br)c2)c2cn(-c3ccccc3)nc12`, 9.1% (inactive).

In the case of `COc1ccc(-c2csc(Nc3ccc(S(=O)(=O)Nc4cc(C)on4)cc3)n2)cc1`, the inhibition is 5.4% (inactive). As for `CCCCCn1c(C(Cc2ccccc2)NC(=O)COC)nc2ccccc21` (centres undefined), the figure is 25.9% (inactive). As for `O=C1NC(=O)/C(=C\c2cn(CC(=O)N3CCOCC3)c3ccccc23)S1`, the figure is -3.8% (inactive); as for `CCOc1ccc(Cl)cc1S(=O)(=O)N1CCC(C(=O)NCC2CCCO2)CC1` (centres undefined), -1.1% (inactive); as for `CC(C(=O)Nc1ccccc1)C(=O)Nc1ccccc1`, -4.5% (inactive). Regarding `CCCN1C(=O)/C(=C/c2c(N3CCNC(=O)C3CC(=O)OC)nc3c(C)cccn3c2=O)SC1=S` (centres undefined), the inhibition was 46.4% (inactive).

Take `NS(=O)(=O)c1ccc(NNC(=O)c2ccccc2C(=O)O)cc1`: the inhibition was 6.3% (inactive). Then `CCCN1C(=O)/C(=C/c2c(NCCCOCC)nc3c(C)cccn3c2=O)SC1=S`, with 8% (inactive); and `CCc1ccc(CN2CCCC(C(=O)N3CCCCC3)C2)cc1` (centres undefined), with 12% (inactive); and `CCNC(=S)N(Cc1c(C)noc1C)c1ccccc1`, with -9.5% (inactive). As for `Cc1ccc(-c2cc(C(=O)Nc3ccc(S(=O)(=O)Nc4onc(C)c4C)cc3)c3ccccc3n2)cc1`, the figure is -14.3% (inactive); as for `N=C1SCC(=O)N1c1ncc(Cc2ccc(F)cc2)s1`, 12.6% (inactive); as for `C/C(=N/NC(=O)CNC(=O)c1cccnc1)c1cccc([N+](=O)[O-])c1`, -4.3% (inactive). As for `c1ccc(CN2CCC(Nc3nc(-c4cccs4)nc4ccccc34)CC2)cc1`, the figure is 84.6% (active). Take `CCOC(=O)c1c(-c2ccccc2)oc2ccc(O)c(CN3CCCC3)c12`: the inhibition is -1.6% (inactive). As for `OCC[C@@H]1C[C@H](O)[C@@H](O)[C@]2(Cc3ccccc3O2)O1`, the figure is -2.3% (inactive); as for `CSCCNC(=O)c1ccc2nc(C3CCCCC3)oc2c1`, 4.5% (inactive); as for `COc1cc(/C=C(\C#N)C(=O)NC2CCCCC2C)ccc1OS(=O)(=O)c1ccc(C)cc1` (centres undefined), 28.8% (inactive). Then `CCc1ccc2oc(C(=O)NC3CCS(=O)(=O)C3)cc(=O)c2c1` (centres undefined), with 0.2% (inactive); and `CCOC(=O)C(C(=O)OCC)c1cc(Br)c2noc3c2c1C(=O)c1ccccc1-3`, with -10.2% (inactive). As for `CCOC(=O)N1CCN(Cc2nc3c(c(=O)n(C)c(=O)n3C)n2CCC(C)C)CC1`, the figure is -1.3% (inactive).
